JNK3 blocker: JNK3 kinase activity inhibitors, primary screen, biochemical, human, purified enzyme. Mitogen-activated protein kinase 10 (Homo sapiens), P53779. HTS. inhibition, % at 8 µM. 0.61% of 60,000 active; in the data active = inhibition above about 17%
Her2 expr inh: inhibitors of Her2 protein expression, primary screen, SKBR-3 cells, AlphaScreen, 66K library; AID 645, 2007; 0.69% of 65,000 active; SKBR-3 HER2 protein level, 18-24 h; hits give low values; Receptor tyrosine-protein kinase erbB-2 (Homo sapiens), P04626; HER2 level % of control, % at 10 µM;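 active = HER2 level under 5% of the carrier-only control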;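 note: lower value means stronger loss of Her2 protein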
FXIIa mix inh: human factor XIIa inhibitors, primary screen, biochemical, pooled compound mixtures, fluorogenic substrate; Coagulation factor XII (Homo sapiens), P00748; purified FXIIa; inhibition, % at 5 µM; 0.2% of 62,000 active; AID 684, 2007
M1 antag: antagonists of rat M1 muscarinic receptor; AID 628, 2007; B-score at 10 µM; Muscarinic acetylcholine receptor M1 (Rattus norvegicus), P08482; 3.4% of 64,000 active; CHO-M1 cells, Fluo-4 calcium, ACh EC80 antagonist mode; hits give low values;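 active = calcium fluorescence response, raw or row-and-column corrected B-score, differing from the plate sample mean either way at a set confidence level, mostly lower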
M1 ag: M1 muscarinic receptor agonists, primary screen, CHO-M1 cells, Fluo-4 calcium, agonist mode. Muscarinic acetylcholine receptor M1. Fluo-4 calcium fluorescence; hits give high values. B-score at 10 µM. 3% of 64,000 active. AID 626, 2007;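 active = fluorescence rise, raw or as B-score row- and column-corrected plate score, outside the 99.7% band of its plate's samples, either direction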
FXIa inh mix: FXIa protease inhibitors in compound pools, primary screen, biochemical, 10-compound mixtures. Coagulation factor XI (Homo sapiens), P03951. purified FXIa, fluorogenic substrate, pooled mixtures. inhibition, % at 5 µM. 0.19% of 62,000 active. AID 680, 2007;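 note: each value is inhibition by a whole ten-compound pool holding the compound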
Target sequence (P03951 19-387 limits assumed): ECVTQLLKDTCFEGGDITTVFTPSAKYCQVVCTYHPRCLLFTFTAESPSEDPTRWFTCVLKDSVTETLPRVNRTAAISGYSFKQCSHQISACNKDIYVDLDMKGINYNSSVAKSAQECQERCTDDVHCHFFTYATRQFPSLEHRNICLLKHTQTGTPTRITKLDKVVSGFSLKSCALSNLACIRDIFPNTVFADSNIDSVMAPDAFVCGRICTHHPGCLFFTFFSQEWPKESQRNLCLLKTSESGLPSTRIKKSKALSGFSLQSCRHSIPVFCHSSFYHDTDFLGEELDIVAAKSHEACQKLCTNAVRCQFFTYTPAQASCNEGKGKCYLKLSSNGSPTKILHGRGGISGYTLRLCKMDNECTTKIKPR
Target sequence (P03951 388-625 limits assumed): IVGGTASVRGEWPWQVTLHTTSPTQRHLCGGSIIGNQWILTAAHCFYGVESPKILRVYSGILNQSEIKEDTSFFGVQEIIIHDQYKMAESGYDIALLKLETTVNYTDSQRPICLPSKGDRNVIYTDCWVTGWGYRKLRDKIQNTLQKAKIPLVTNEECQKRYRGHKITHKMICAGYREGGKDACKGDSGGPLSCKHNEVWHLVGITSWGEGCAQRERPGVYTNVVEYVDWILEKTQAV
Each line names hits and unclear results; the compound was inactive in the other large screens. Shown are actives, neighbours in structure and some others; about 6.9% of the full set was active somewhere. Cut-off read from the data, not from the text of the source, unless noted: active = inhibition above about 20% (passing the limit was not always enough); inactive = the rest.

Cc1ccc(-n2nnnc2SCC(=O)c2cc(C)n(-c3cc(C)on3)c2C)cc1	M1 antag 0.825
CCCc1nc2oc3c(N4CCNCC4)ncnc3c2c2c1CCCC2	Her2 expr inh -15
CCN(CC)C(=O)C(C)OC(=O)COc1ccc(Cl)cc1C (stereo not given)	M1 antag 1.9
CCOC(=O)N1CCN(C(=O)CC(=O)Nc2ccc3nc4n(c(=O)c3c2)CCCCC4)CC1	FXIIa mix inh 47.1
COc1ccc(C2CC(c3cccc(OC)c3OC)n3nnnc3N2)cc1 (stereo not given)	none
CC(=O)c1ccc(NS(=O)(=O)c2cccc(C)c2)cc1	none (no result: JNK3 blocker)
Cc1ccc(C2C3CN(C(C)C)CC=C3C(C#N)=C(N)C2(C#N)C#N)cc1 (stereo not given)	M1 antag 2.24, M1 ag 54.7
O=C1C2=C(SCCS2)C(=O)N1CCCO	Her2 expr inh 1.1, M1 ag 7.9
CCOC(=O)CCc1c(C)nc2cc(-c3ccccc3OC)[nH]n2c1=O	M1 antag 2.1
O=C(O)CSc1ccc2ccccc2n1	JNK3 blocker 18
CCC(Oc1ccccc1)C(=O)N1CC(C)CC(C)C1 (stereo not given)	none
CC(=O)Nc1ccc(S(=O)(=O)N2CCN(c3cc(C)nc4ccccc34)CC2)cc1	none
c1ccc(Cc2nn3c(COc4ccccc4)nnc3s2)cc1	Her2 expr inh -21
O=C(COc1ccc(Cl)cc1Cl)Nc1ccc2nc3n(c(=O)c2c1)CCCC3	none
COc1cc(CC(=O)Nc2nccs2)cc(OC)c1OC	JNK3 blocker 23.2
COc1cc(-c2nnc3sc(-c4ccccn4)nn23)cc(OC)c1OC	none
Cc1ccc(C(=O)Nc2cccc(C(=O)NCc3ccccc3)c2)o1	M1 ag 3.1
O=C1CN(c2nc3ccccc3n3cnnc23)CC(=O)N1CCc1ccccc1	none
CC(C)CNC(=O)C1CC(=O)OC12CCCCC2 (stereo not given)	M1 antag 2.06
c1ccc(-n2ncc3c(NCc4ccco4)ncnc32)cc1	JNK3 blocker 20
CC(NCCc1ccc(O)cc1)C(O)c1ccc(O)cc1 (stereo not given)	none
O=C(Nc1ccccc1)N(CCc1nc2ccccc2[nH]1)C1CCCC1	M1 ag 2.3
COc1ccc(Nc2ccc3c(c2)=NC2(CCCCC2)[N+]=3[O-])cc1	Her2 expr inh -56 (no result: JNK3 blocker)
O=C(O)c1ccc(CS(=O)(=O)c2cccc(C(F)(F)F)c2)o1	none
c1ccc2c(c1)nc(N1CCOCC1)c1c3ccccc3[nH]c21	JNK3 blocker 59
COc1ccc2c(=O)c3c(=O)n(Cc4ccco4)c(C(C)C)nc3oc2c1	none
Fc1ccc(Cn2nnnc2CN2CCc3ccccc3C2)cc1	none
CCOC(=O)C1CCCN(C(=O)CN2C(=O)C(CC)Oc3ccc(C)cc32)C1 (stereo not given)	none
O=C(Nc1nnc(SCc2ccc(F)cc2)s1)c1ccco1	none
CCN(CCCNC(=O)CN1C(=O)COc2ccccc21)c1cccc(C)c1	none (no result: JNK3 blocker)
CCOC(=O)CCc1c(C)nc2cc(C3CCCN(C(=O)OC(C)(C)C)C3)[nH]n2c1=O (stereo not given)	none
COc1cccc(C2=NOC(C(=O)Nc3cc(OC)c(OC)c(OC)c3)C2)c1 (stereo not given)	JNK3 blocker 81.0
Cc1cc(NC(=O)c2cc(S(=O)(=O)N3CCCCC3)ccc2C)n(-c2ccccn2)n1	none
Cc1ccc(S(=O)(=O)N2CCN(c3nc(C)c4c(c3C#N)CC(C)(C)OC4)CC2)cc1	none (no result: FXIIa mix inh, FXIa inh mix)
CCCCCn1c(SCC#N)nc2cc(C(=O)NC3CCCCC3)ccc2c1=O	Her2 expr inh -20
CC(C)NCC(O)Cn1c2c(c3ccccc31)CCc1c-2cnn1-c1ccccc1 (stereo not given)	Her2 expr inh -16
CN(C)c1nc(N)nc(CSc2nc3cc(Cl)ccc3o2)n1	none (no result: Her2 expr inh)
CCn1c(=O)c(C(=O)Nc2nc3ccccc3[nH]2)c(O)c2ccccc21	Her2 expr inh 0.9
Cc1ccc2c(c1)[nH]c1c(N3CCN(Cc4ccc5c(c4)OCO5)CC3)ncnc12	M1 ag 3.4
CCCn1c(NC(=O)c2cccc(S(=O)(=O)N3CCCC3)c2)nc2ccccc21	Her2 expr inh -3.3
COc1ccc2c(Cl)c(C(N)=O)sc2c1	JNK3 blocker 18
c1ccc(-n2c(-c3ccncc3)nnc2N2CCOCC2)cc1	Her2 expr inh -3.3
CCOc1nc(C)ccc1-c1noc(-c2ccccn2)n1	none
COc1ccc(C(=O)N(Cc2nc(-c3ccc(C)cc3)no2)C2CCCCC2)cc1OC	none (no result: M1 antag, M1 ag)
N=c1oc2ccccc2cc1-c1nc2ccccc2c(=O)[nH]1	FXIIa mix inh 35.5
CCOC(=O)CC(=O)CSc1nc2c(cc1C#N)CCCCC2	none (no result: FXIIa mix inh, FXIa inh mix)
CCc1sc(C(=O)NCc2cc(C)n(C)n2)cc1Br	M1 ag -5.1
C=COC(=O)CSc1nc(-c2cccs2)ccc1C#N	M1 antag 2.9 (no result: FXIIa mix inh, FXIa inh mix)
O=C(CCCN1CCOCC1)c1ccc2c(c1)OCCO2	none
O=C(CCCn1c(=S)[nH]c2ccccc2c1=O)NCc1ccco1	JNK3 blocker 19
CCOc1ccccc1N1CCN(Cc2ccc(OC)c(OC)c2)CC1	Her2 expr inh -20 (no result: M1 antag, M1 ag)
CCCn1nnnc1SCC(=O)NCc1ccccc1	none
O=C(CCCCCn1c(SCC(=O)c2ccccc2)nc2ccccc2c1=O)NCc1ccco1	JNK3 blocker 28
COc1ccc(CNC(=O)C(OC(C)=O)c2ccccn2)cc1 (stereo not given)	none
COC(=O)c1ccccc1NC(=O)CSc1nc(O)cc(=O)n1C1CCCC1	M1 ag 43.8
C=CCn1c(=O)c2ccccc2n2c(SCc3cc(=O)n4ccsc4n3)nnc12	Her2 expr inh -15
CCOC(=O)COn1c(=O)c(=O)n(O)c2ccccc21	none
CC1(C)Oc2ccc(C(=O)NC3CCCC3)cc2N(CC(=O)NC2CCCCC2)C1=O	none
CC(C)Cn1c2c(c(O)c(C(=O)Nc3ncccc3O)c1=O)CCCC2	none
COC(=O)c1cccc(Cn2nnc3ccccc3c2=O)c1	JNK3 blocker 17
CCCCC(=O)Nc1ccc(C(=O)N2CCN(c3ccccc3OC)CC2)cc1	M1 antag 3.4
Cc1noc(C)c1CSc1nnc2c(C)cc3ccccc3n12	M1 ag 1.7
OCCNCCCCCOc1ccc(F)cc1	none
Cn1cnnc1SCC(=O)N1c2ccccc2-c2c(ssc2=S)C1(C)C	M1 antag -1.9
CCOC(=O)CCc1c(C)nc2c(c(C)nn2C(C)(C)C)c1C	M1 antag 2.6
